According to the supplement of paper PMC9694430:

Experiments:
Test in all cases: thermal shift delta Tm vs DMSO control; higher = stronger stabilization (binding)
Settings in all cases: 12.5 µM; protein concentration 2 µM
[1] = system: LOC_OS01G01410-cb001
Procedure, shortened: (§1)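 Rice kinase domain constructs were expressed in E. coli, purified, and tested by differential scanning fluorimetry with compound added in DMSO. Each well of a 96-well plate held 19.5 μl of 2 μM kinase in 100 mM potassium phosphate pH 7.5, 150 mM NaCl, 10% glycerol and 5 × SYPRO Orange, and fluorescence was read from 25°C to 95°C at 0.05°C/s. The melting temperature shift is the mean of triplicates, taken against protein with DMSO alone after Boltzmann fitting.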

[2] = system: LOC_OS01G02750-cb003
Procedure, shortened: as §1

[3] = system: LOC_OS01G10900-cb004
Procedure, shortened: as §1

[4] = system: LOC_OS01G13800-cb001
Procedure, shortened: as §1

[5] = system: LOC_OS01G14860-cb001
Procedure, shortened: as §1

[6] = system: LOC_OS01G21960-cb002
Procedure, shortened: as §1

[7] = system: LOC_OS01G39600-cb002
Procedure, shortened: as §1

[8] = system: LOC_OS01G48390-cb002
Procedure, shortened: as §1

[9] = system: LOC_OS01G51400-cb002
Procedure, shortened: as §1

[10] = system: T1, LOC_OS01G52050-cb004
T1 sequence (whole entry): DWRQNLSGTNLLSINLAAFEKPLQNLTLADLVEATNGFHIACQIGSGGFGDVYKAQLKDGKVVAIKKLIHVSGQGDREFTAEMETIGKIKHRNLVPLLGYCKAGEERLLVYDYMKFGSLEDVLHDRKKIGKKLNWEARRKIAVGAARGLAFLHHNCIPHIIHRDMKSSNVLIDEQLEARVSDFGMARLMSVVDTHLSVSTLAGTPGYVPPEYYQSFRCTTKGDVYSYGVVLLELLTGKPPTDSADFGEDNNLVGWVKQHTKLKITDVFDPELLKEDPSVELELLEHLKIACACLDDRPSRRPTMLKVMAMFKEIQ
Procedure, shortened: as §1

[11] = system: LOC_OS01G57100-cb003
Procedure, shortened: as §1

[12] = system: LOC_OS01G60330-cb001
Procedure, shortened: as §1

[13] = system: LOC_OS01G60700-cb002
Procedure, shortened: as §1

[14] = system: LOC_OS01G63280-cb003
Procedure, shortened: as §1

[15] = system: LOC_OS01G67340-cb003
Procedure, shortened: as §1

[16] = system: LOC_OS01G70970-cb002
Procedure, shortened: as §1

[17] = system: LOC_OS02G07810-cb001
Procedure, shortened: as §1

[18] = system: LOC_OS02G08530-cb003
Procedure, shortened: as §1

[19] = system: LOC_OS02G14120-cb001
Procedure, shortened: as §1

[20] = system: LOC_OS02G17970-cb001
Procedure, shortened: as §1

SMILES | thermal shift delta Tm [1] [°C] | thermal shift delta Tm [2] [°C] | thermal shift delta Tm [3] [°C] | thermal shift delta Tm [4] [°C] | thermal shift delta Tm [5] [°C] | thermal shift delta Tm [6] [°C] | thermal shift delta Tm [7] [°C] | thermal shift delta Tm [8] [°C] | thermal shift delta Tm [9] [°C] | thermal shift delta Tm [10] [°C] | thermal shift delta Tm [11] [°C] | thermal shift delta Tm [12] [°C] | thermal shift delta Tm [13] [°C] | thermal shift delta Tm [14] [°C] | thermal shift delta Tm [15] [°C] | thermal shift delta Tm [16] [°C] | thermal shift delta Tm [17] [°C] | thermal shift delta Tm [18] [°C] | thermal shift delta Tm [19] [°C] | thermal shift delta Tm [20] [°C]
Cc1c(CN2CCN(C(=O)[C@H](C)O)CC2)sc2c(N3CCOCC3)nc(-c3cnc(N)nc3)nc12 [Apitolisib (GDC-0980, RG7422)] | 0.32 | 0.18 | 0.13 | 0.56 | 0.1 | 0.49 | 0.16 | 0.64 | 0.53 | 0.42 | 0.9 | 0.98 | 0.46 | 0.4 | 0.25 | 0.37 | 1.43 | 1.01 | 0.42 | 1.03
O=C(NOCC(O)CO)c1cc(Br)c(F)c(F)c1Nc1ccc(I)cc1F (stereo not given) | 0.9 | 3.49 | 1.07 | 1.05 | 1.29 | 1.44 | 0.76 | 1.12 | 0.46 | 2.46 | 2.4 | 2.2 | 1.6 | 1.18 | 0.03 | 0.55 | 2.41 | 1.08 | 1.22 | 2.02
COc1cc(OC)cc(-c2cc3cnc(N)nc3nc2NC(=O)NC(C)(C)C)c1 | 0.51 | 1.48 | 0.1 | 0.07 | 0.48 | 0.33 | -0.76 | 0.85 | 0.05 | 1.75 | 1.18 | 0.3 | 0.16 | 0.24 | -0.11 | 0.35 | -0.88 | 0.52 | 0.72 | -0.49
CO[C@H]1C[C@@H]2CC[C@@H](C)[C@@](O)(O2)C(=O)C(=O)N2CCCC[C@H]2C(=O)O[C@H]([C@H](C)C[C@@H]2CC[C@@H](O)[C@H](OC)C2)CC(=O)[C@H](C)/C=C(\C)[C@@H](O)[C@@H](OC)C(=O)[C@H](C)C[C@H](C)/C=C/C=C/C=C/1C [Rapamycin (Sirolimus)] | 0.87 | 0.22 | -0.07 | -0.01 | 0.33 | 0.21 | 0.05 | 0.16 | 0.12 | -0.13 | 1.56 | 1.82 | 1.04 | 0.14 | -0.59 | 0.17 | 0.45 | 0.43 | 1 | 0.46
CCOc1cc(N2CCC(O)CC2)ccc1Nc1ncc2c(n1)N(C)c1ccccc1C(=O)N2C | 0.48 | 0.5 | 0.7 | -0.03 | 0.03 | 0.41 | -0.54 | 0.04 | 0.06 | -0.47 | 1.56 | 0.82 | 1.24 | -0.13 | -0.04 | 0.52 | 0.39 | 0.9 | -0.64 | 0.7
C[C@@H](Oc1cc(-n2cnc3ccc(CN4CCN(C)CC4)cc32)sc1C(N)=O)c1ccccc1C(F)(F)F | 0.17 | 0.34 | 3.48 | 0.56 | 0.12 | 1.19 | 0.33 | 0.1 | -0.17 | 0.53 | 0.34 | 0.7 | 0.72 | 0.17 | 0.69 | 0.44 | 1.22 | 3.01 | -0.04 | 0.25
Cc1cnc(Nc2ccc(N3CCN(C)CC3)cc2)nc1Nc1cccc(S(=O)(=O)NC(C)(C)C)c1 | 1.26 | 0.29 | 0.71 | 0.25 | 1.34 | 2.76 | 6.04 | 1.61 | 0.64 | 3.19 | 2.09 | 2.84 | 1.28 | 0.46 | 1.05 | 3.63 | 0.9 | 3.06 | 8.37 | 1.17
CO[C@H]1C[C@@H]2CC[C@@H](C)[C@@](O)(O2)C(=O)C(=O)N2CCCC[C@H]2C(=O)O[C@H]([C@H](C)C[C@@H]2CC[C@@H](OP(C)(C)=O)[C@H](OC)C2)CC(=O)[C@H](C)/C=C(\C)[C@@H](O)[C@@H](OC)C(=O)[C@H](C)C[C@H](C)/C=C/C=C/C=C/1C [Ridaforolimus (Deforolimus, MK-8669)] | 0.73 | -1.9 | 0.47 | 0.18 | 0.16 | 0.07 | -0.26 | 0.54 | -0.09 | 0.11 | 0.89 | 1.16 | 0.84 | 0.17 | -0.64 | 0.14 | 0.4 | 0.57 | 0.4 | 0.27
C[C@]1(O)C[C@@H](c2nc(-c3ccc4ccc(-c5ccccc5)nc4c3)c3c(N)nccn32)C1 [Linsitinib (OSI-906)] | 1.14 | -0.88 | 0.14 | 0.82 | 0.26 | 0.9 | 1.68 | 0.41 | 0.44 | -0.16 | 0.52 | 1.43 | 1.07 | 2.13 | 0.12 | 0.38 | 1.27 | 0.86 | 0.29 | 0.89
Cc1c(Cn2c(C)nc3c(C(=O)O)cc(N4CCOCC4)cc32)cccc1C(F)(F)F | 0.42 | 2.18 | 0.15 | -0.48 | -0.01 | 0.56 | 0.55 | 5.45 | 0.63 | -0.39 | 1.01 | 0.83 | 0.4 | -0.3 | 0.23 | 0.27 | 0.73 | 0.55 | -0.38 | 0.26
Cc1c[nH]c2nc(Nc3ccc(N4CCN(C)CC4)c(F)c3)nc(-c3cccc(CC#N)c3)c12 | 6.3 | 6.99 | 3.64 | 0.12 | 5.41 | 4.45 | 9.35 | 5.5 | 1.14 | 13.5 | 5.04 | 11.8 | 1.98 | 3.25 | 11.9 | 8.75 | 1.04 | 6.49 | 15.2 | 1.24
